Records with an inconclusive call do not appear. The source made the active and inactive calls. Unless noted, calls follow the shape of the full dose curve.
Legend:
[1] = Nuclear factor erythroid 2-related factor 2/antioxidant responsive element (Nrf2/ARE) small molecule agonists: qHTS cell viability counter screen in human keratinocytes (AID 1919968; active = well fitted curve in the direction sought with a large enough effect in the repeat runs; an effect the other way counts as inactive or inconclusive; also: nearly all actives have a fitted effect of over 55% in size)
In short: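 KeratinoSens cells (HaCaT keratinocytes stably carrying an ARE-luciferase reporter) were seeded at 1,500 cells/well and rested 5 h at 37 C/5% CO2. They were then exposed to compounds in DMSO for 23 h. Viability was read by CellTiter-Fluor fluorescence after 1 h.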

[2] = Nuclear factor erythroid 2-related factor 2/antioxidant responsive element (Nrf2/ARE) small molecule agonists: luciferase reporter gene qHTS assay in human keratinocytes (AID 1919969); also: nearly all actives have a fitted effect of over 35% in size
[3] = molecular target: Gonadotropin-releasing hormone receptor (Homo sapiens) (UniProt P30968); assay: Human gonadotropin-releasing hormone receptor (GnRHR) small molecule agonists, calcium flux assay in GnRHR-HEK293 cells (AID 1920063); also: nearly all actives have a fitted effect of over 35% in size
In short: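 HEK293 cells stably expressing human GnRHR were plated 18 h at 37 °C, loaded with calcium dye 1 h at 37 °C, then given compound in agonist mode; fluorescence (Ex/Em 480/540) read kinetically for 3 min at 1 s intervals.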

[4] = molecular target: KiSS-1 receptor (Homo sapiens) (UniProt Q969F8); assay: Human kisspeptin (KISS1R) small molecule agonists, calcium flux assay in KISS1R-HEK293 cells (AID 1920064; active = well fitted curve in the direction sought with a large enough effect in the repeat runs; an effect the other way counts as inactive or inconclusive)
In short: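 HEK293 cells stably expressing human KISS1R were plated 18 h at 37 °C, loaded with calcium dye for 1 h at 37 °C, then given compound by pin tool. Fluorescence (Ex/Em 480/540) was read kinetically for 3 min.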

[5] = G protein-coupled receptor (GPCR) small molecule agonists, calcium flux assay: HEK293 wild type cell line counter screen (AID 1920065)
In short: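 Cells were plated and cultured 18 h at 37 C/5% CO2, then loaded with calcium dye for 1 h at 37 C. Compounds in DMSO were pin-transferred in agonist mode, and fluorescence (Ex/Em 480/540) was read kinetically for 3 min at 1 s intervals.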

[6] = p53 small molecule agonists, cell-based qHTS assay with human liver microsomes: qHTS cell viability counter screen (AID 1963579); also: nearly all actives have a fitted effect of over 45% in size
In short: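 Metabolic activation used human liver microsomes and NADPH, both 0.5 mg/mL final, over 16 hours at 37 C on p53RE-bla cells (4,000/well). Cytotoxicity measured by CellTiter-Glo luminescence, 30 min at room temperature.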

[7] = p53 small molecule agonists, cell-based qHTS assay with rat liver microsomes: qHTS cell viability counter screen (AID 1963580); also: nearly all actives have a fitted effect of over 45% in size
In short: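 Intracellular ATP, by CellTiter-Glo luminescence, defines viability. HCT-116 p53RE-bla cells, 4,000 per well, were compound-treated in the presence of rat liver microsomes and NADPH for 16 h at 37 C.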

[8] = p53 small molecule agonists, cell-based qHTS assay: qHTS cell viability counter screen (AID 1963581); also: nearly all actives have a fitted effect of over 45% in size
In short: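 p53RE-bla HCT-116 cells were exposed to compounds for 16 h at 37 C; after the beta-lactamase FRET read in the same wells, CellTiter-Glo was added and luminescence (intracellular ATP) read after 30 min at room temperature.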

[9] = molecular target: 5-hydroxytryptamine receptor 2A (Homo sapiens) (UniProt P28223); assay: 5-hydroxytryptamine receptor 2A (HTR2A) small molecule antagonists, cell-based qHTS assay (AID 1963586); also: nearly all actives have a fitted effect of over 45% in size
In short: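 Antagonist-mode intracellular calcium assay: DOI (4 nM) added after 5 min compound pre-incubation at room temperature to dye-loaded HTR2A-CHO cells. Fluorescence followed for 3 min, sampled every second.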

[10] = molecular target: 5-hydroxytryptamine receptor 2A (Homo sapiens) (UniProt P28223); assay: 5-hydroxytryptamine receptor 2A (HTR2A) small molecule agonists, cell-based qHTS assay (AID 1963587); also: nearly all actives have a fitted effect of over 30% in size
In short: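 Kinetic calcium-flux fluorescence (2 min, 1 sec intervals) after compound addition in agonist mode. HTR2A-CHO cells were cultured 18 h, then dye-loaded 1 h at 37 C.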

[11] = molecular target: Muscarinic acetylcholine receptor M1 (Homo sapiens) (UniProt P11229); assay: Cholinergic receptor muscarinic 1 (CHRM1) small molecule antagonists, cell-based qHTS assay (AID 1963588); also: nearly all actives have a fitted effect of over 40% in size
In short: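 CHRM1-CHO calcium-flux assay, antagonist mode. Cells were seeded 18 h, dye-loaded 1 h at 37 C and given compound for 5 min at RT, then acetylcholine was added at 50nM. FDSS fluorescence was read 3 min; 15 concentrations, three runs.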

[12] = molecular target: Muscarinic acetylcholine receptor M1 (Homo sapiens) (UniProt P11229); assay: Cholinergic receptor muscarinic 1 (CHRM1) small molecule agonists, cell-based qHTS assay (AID 1963589); also: nearly all actives have a fitted effect of over 35% in size
In short: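 CHO cells stably expressing human CHRM1, seeded 18 h at 37 C/5% CO2, dye-loaded 1 h at 37 C, then given compound in agonist mode; intracellular calcium fluorescence read kinetically at 1 s intervals. Fifteen concentrations, three independent runs.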

[13] = cAMP Responsive Elements (CRE) small molecule agonists, cell-based qHTS assay (AID 1963590)
In short: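 CRE-bla HEK 293T cells in DMEM with 10% dialyzed FBS, NEAA, pyruvate and 25 mM HEPES were plated 18 h at 37 C/5% CO2, then exposed to compounds in DMSO for 3 h before LiveBLAzer B/G FRET substrate addition.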

[14] = cAMP Responsive Elements (CRE) small molecule antagonists, cell-based qHTS assay (AID 1963591; active = well fitted inhibition curve with a large enough effect in the signal ratio in the repeat runs, not every such curve was filed as active; the % refers to the signal ratio)
In short: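 CRE-bla HEK293T cells were plated 18 h at 37 °C/5% CO2, pinned with compound in DMSO, then stimulated with NKH477 at 0.25 uM final for 3 h. LiveBLAzer B/G FRET substrate was added and plates incubated 2 h at room temperature.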

[15] = molecular target: Beta-2 adrenergic receptor (Homo sapiens) (UniProt P07550); assay: Adrenergic beta2 receptor (ADRB2) small molecule antagonists, cell-based qHTS assay (AID 1963592); also: series mostly up to about 92 µM; nearly all actives have a fitted effect of over 50% in size
In short: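 Cells (CHO, stable ADRB2 overexpression) incubated 18-20hr at 37C; compounds added from DMSO; agonist mix (1nM isoproterenol, 100uM IBMX, 25uM Ro-20-1724) added; 0.5hr RT; d2-cAMP and anti-cAMP-cryptate added; 1hr RT; 665/615 nm read.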

[16] = molecular target: D(2) dopamine receptor (Homo sapiens) (UniProt P14416); assay: Dopamine D2 receptor (DRD2) small molecule agonists, cell-based qHTS assay (AID 1963594); also: nearly all actives have a fitted effect of over 35% in size
In short: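 cAMP accumulation in DRD2-HEK293 cells measured by HTRF after 1 h detection; compounds added 10 min before NKH477 (200nM […]) forskolin-analogue stimulation, 30 min at room temperature, with Ro20-1724 present at 0.1 mM final.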

[17] = molecular target: D(2) dopamine receptor (Homo sapiens) (UniProt P14416); assay: Dopamine D2 receptor (DRD2) small molecule antagonists, cell-based qHTS assay (AID 1963595; active = well fitted inhibition curve with a large enough effect in the signal ratio in the repeat runs, with a control signal flat; the % refers to the signal ratio)
In short: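 Cells were plated and grown for 24 h at 37 °C. Ro20-1724 (0.1 mM final) went in first, then compound for 10 min. NKH477 (200 nM) with quinpirole (12 nM) followed for 30 min at RT, then HTRF detection reagents for 1 h.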

[18] = molecular target: Beta-2 adrenergic receptor (Homo sapiens) (UniProt P07550); assay: Adrenergic beta2 receptor (ADRB2) small molecule agonists, cell-based qHTS assay (AID 1963593);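 also: CHO cells stably overexpressing human ADRB2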
In short: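 CHO cells stably over-expressing ADRB2 were plated overnight at 37C, then dosed with compounds plus a stimulation mix containing 100uM IBMX and 25uM Ro-20-1724 for 0.5hr at room temperature. cAMP was measured by HTRF competition, 1hr.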

Measured: Potency

Sequence of KiSS-1 receptor (Homo sapiens) (Q969F8 whole entry, looked up): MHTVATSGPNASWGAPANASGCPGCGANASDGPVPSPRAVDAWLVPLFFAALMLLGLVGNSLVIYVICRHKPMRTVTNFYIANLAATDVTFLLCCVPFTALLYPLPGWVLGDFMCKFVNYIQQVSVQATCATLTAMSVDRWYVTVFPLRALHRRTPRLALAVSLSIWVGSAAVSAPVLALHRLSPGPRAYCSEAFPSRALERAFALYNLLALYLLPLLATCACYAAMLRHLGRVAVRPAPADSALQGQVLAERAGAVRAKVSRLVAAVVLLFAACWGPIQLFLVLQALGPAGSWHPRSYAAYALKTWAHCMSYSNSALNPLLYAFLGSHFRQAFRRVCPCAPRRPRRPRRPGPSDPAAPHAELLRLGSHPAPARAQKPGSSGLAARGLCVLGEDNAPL
Sequence of Muscarinic acetylcholine receptor M1 (Homo sapiens) (P11229 whole entry, looked up): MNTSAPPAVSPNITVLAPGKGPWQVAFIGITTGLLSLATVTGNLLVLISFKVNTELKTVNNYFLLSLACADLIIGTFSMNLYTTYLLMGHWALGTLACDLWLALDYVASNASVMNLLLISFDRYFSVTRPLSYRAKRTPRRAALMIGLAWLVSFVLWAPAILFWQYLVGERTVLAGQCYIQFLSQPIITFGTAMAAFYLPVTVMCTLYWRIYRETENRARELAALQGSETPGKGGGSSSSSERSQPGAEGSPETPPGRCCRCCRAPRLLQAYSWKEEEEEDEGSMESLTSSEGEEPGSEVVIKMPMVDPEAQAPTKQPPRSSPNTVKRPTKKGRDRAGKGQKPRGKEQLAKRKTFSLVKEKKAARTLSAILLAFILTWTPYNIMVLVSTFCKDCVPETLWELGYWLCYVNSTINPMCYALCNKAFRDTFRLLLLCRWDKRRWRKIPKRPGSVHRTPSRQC
Sequence of D(2) dopamine receptor (Homo sapiens) (P14416 whole entry, looked up): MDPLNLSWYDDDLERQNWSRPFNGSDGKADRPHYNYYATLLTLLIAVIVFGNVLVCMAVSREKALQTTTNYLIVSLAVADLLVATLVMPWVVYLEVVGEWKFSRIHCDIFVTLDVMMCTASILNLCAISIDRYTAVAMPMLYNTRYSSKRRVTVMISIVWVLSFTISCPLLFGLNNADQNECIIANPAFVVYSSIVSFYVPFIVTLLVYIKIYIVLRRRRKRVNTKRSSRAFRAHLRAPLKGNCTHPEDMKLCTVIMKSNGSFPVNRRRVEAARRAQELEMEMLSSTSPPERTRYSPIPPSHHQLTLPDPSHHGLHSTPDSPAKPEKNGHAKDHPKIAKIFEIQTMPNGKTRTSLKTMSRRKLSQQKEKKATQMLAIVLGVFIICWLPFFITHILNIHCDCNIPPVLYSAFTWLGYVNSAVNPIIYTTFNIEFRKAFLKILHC
Sequence of Beta-2 adrenergic receptor (Homo sapiens) (P07550 whole entry, looked up): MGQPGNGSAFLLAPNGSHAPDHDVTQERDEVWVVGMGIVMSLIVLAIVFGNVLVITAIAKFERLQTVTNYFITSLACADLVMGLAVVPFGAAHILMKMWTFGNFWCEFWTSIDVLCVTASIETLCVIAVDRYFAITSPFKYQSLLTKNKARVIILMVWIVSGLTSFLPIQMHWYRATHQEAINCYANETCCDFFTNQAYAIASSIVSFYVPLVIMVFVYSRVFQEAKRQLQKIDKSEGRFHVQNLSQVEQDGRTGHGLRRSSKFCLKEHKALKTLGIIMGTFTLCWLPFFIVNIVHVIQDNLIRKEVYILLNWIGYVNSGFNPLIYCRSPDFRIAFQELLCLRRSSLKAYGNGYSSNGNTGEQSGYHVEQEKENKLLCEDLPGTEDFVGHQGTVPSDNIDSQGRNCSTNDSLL
Sequence of Gonadotropin-releasing hormone receptor (Homo sapiens) (P30968 whole entry, looked up): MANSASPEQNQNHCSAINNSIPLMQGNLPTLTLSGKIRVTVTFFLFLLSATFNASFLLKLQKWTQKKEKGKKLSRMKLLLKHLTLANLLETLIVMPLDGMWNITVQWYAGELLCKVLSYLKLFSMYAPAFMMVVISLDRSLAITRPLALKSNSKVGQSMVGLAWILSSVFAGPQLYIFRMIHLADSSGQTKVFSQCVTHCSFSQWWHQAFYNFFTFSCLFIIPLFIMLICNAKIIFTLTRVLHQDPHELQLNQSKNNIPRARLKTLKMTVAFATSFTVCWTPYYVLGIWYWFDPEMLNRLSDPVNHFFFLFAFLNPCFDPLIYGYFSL
Sequence of 5-hydroxytryptamine receptor 2A (Homo sapiens) (P28223 whole entry, looked up): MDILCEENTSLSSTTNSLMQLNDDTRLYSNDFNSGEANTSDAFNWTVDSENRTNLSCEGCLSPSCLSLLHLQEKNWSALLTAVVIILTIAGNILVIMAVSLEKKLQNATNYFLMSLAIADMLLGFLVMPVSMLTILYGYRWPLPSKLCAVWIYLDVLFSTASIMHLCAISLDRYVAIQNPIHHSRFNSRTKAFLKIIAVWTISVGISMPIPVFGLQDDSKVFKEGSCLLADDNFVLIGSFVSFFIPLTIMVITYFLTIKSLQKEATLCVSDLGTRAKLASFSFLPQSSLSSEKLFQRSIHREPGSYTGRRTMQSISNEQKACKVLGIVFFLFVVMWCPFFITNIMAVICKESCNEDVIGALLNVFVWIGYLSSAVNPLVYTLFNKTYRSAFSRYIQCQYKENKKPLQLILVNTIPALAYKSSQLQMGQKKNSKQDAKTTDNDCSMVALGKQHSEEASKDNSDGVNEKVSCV

CO/N=C(/C(=O)N[C@@H]1C(=O)N2C(C(=O)[O-])=C(C[n+]3ccn4ncccc43)CS[C@H]12)c1nsc(N)n1
not listed: [18]
inactive: all other assays above

CC(=O)c1ccc2c(c1)[C@H](NC(=O)c1ccc(F)cc1)[C@@H](O)C(C)(C)O2
not listed: [18]
inactive: all other assays above

CNC1CCCN(c2c(F)cc3c(=O)c(C(=O)O)cn(C4CC4)c3c2OC)C1 (configuration not stated)
not listed: [16] | [18]
inactive: all other assays above

OCC1CC=CCC1 (configuration not stated)
not listed: [13]
inactive: all other assays above

O=C(O)/C=C(\CC(=O)O)C(=O)O
not listed: [14] | [18]
inactive: all other assays above

CCC(C)(C)OC
not listed: [14]
inactive: all other assays above

COc1ccc(/C=N/NC(=O)c2ccncc2)cc1OC
not listed: [18]
inactive: all other assays above
